According to PubChem BioAssay (Tox21):
Records with an inconclusive call do not appear. Where a call stands in place of a potency, no number is given. Values without a mark were called inactive. Active and inactive are the calls of the source. The call rests on the fitted dose curve; in most records, active means well fitted activation curve with a large enough effect in the repeat runs; inconclusive means weak or mixed curves, or effect the other way; inactive means no such curve, though single readings can be large or run the other way.
Potency means the concentration at half of the fitted maximal effect.

Test: qHTS assay to identify small molecule agonists of the estrogen related receptor signaling pathway with the pleiotropic PPARgamma coactivator (PGC) from Tox21 10K library (AID 1224842); further: nearly all actives have a fitted effect of over 15% in size
Details: PGC/ERR reporter cell line, luciferase ONE-Glo, 18 h; series mostly up to 92.4 µM; activation: at the top concentration
Description: National Center for Advancing Translational Sciences [NCATS] NIH Chemical Genomics Center [NCGC] U.S. Environmental Protection Agency [EPA] National Institutes of Environmental Health Sciences [NIEHS] National Toxicology Program [NTP] Assay overview: Estrogen related receptors (ERRs), the first orphan nuclear receptors discovered, play an important role in the control of cellular energy metabolism. ERRs are required for high-energy production in response to the environmental challenges. The pleiotropic PPARgamma coactivator (PGC) is a major partner of ERR and a key regulator in energy homeostasis. Together they have been implicated in the etiology of metabolic disorders such as Type 2 diabetes and metabolic syndrome. ERR-alpha was also identified as an adverse marker for breast cancer progression; ERR-alpha-positive tumors have a poor prognosis. To screen and to identify environmental compounds that perturb the PGC/ERR signaling pathways could provide valuable information for potential therapeutic or preventive measures in the treatment of metabolic disease. For identifying PGC/ERR agonists, PGC/ERR cell line (provided by NTP) has been used to screen Tox21 10K library.
Assay Protocol Summary: The PGC/ERR cells were dispensed at 2,000 cells/5 ul/well in 1536-well white plates using a Multidrop dispenser. After the assay plates were incubated at a 37 C/5% CO2 incubator for 6 hours, 23 nL of compounds dissolved in DMSO, positive and negative controls or DMSO only was transferred to the assay plate by a pin tool. The plates were incubated at 37 C for 18 hours. 4 ul/well of One-Glo reagent was added into the assay plates using a Flying Reagent Dispenser. After 30-minute incubation at room temperature, the luminescence intensity in the plates was measured using a ViewLux plate reader.
For [N-]=[N+]=CC(=O)OC[C@H](N)C(=O)O, the Potency was “inactive”. In the case of Cc1ccc(N=C=O)cc1N=C=O, the Potency is reported as “inactive”. For CN(C)NC(=O)CCC(=O)O, the Potency was “inactive”. For OCCCCO, the Potency was “inactive”. With CN(C)C(=O)Cl the Potency was “inactive”. With CCOc1ccc(N)cc1 the Potency was “inactive”. In the case of O=C(O)c1cc(Oc2ccc(C(F)(F)F)cc2Cl)ccc1[N+](=O)[O-], the Potency is reported as “inactive”. For CNC(=O)O/N=C/C(C)(C)SC, the Potency was “inactive”. In the case of CNCC(O)c1ccc(O)cc1 (configuration not stated), the Potency is reported as “inactive”. In the case of COc1cc(-c2ccc(N)c(OC)c2)ccc1N, the Potency is reported as “inactive”. In the case of Cl[C@H]1OCCO[C@@H]1Cl, the Potency is reported as “inactive”. For C=CC#N, the Potency was “inactive”. In the case of Cc1cccc(N)c1, the Potency is reported as “inactive”. In the case of CCNc1nc(Cl)nc(NC(C)C)n1, the Potency is reported as “inactive”. With COC(C)(C)CCCC(C)C/C=C/C(C)=C/C(=O)OC(C)C (configuration not stated) the Potency was “inactive”. For CCSC(=O)N1CCCCCC1, the Potency was “inactive”. For Cc1ccc(O)c(C)c1, the Potency was “inactive”. For C=CC(=O)OCC(CC)CCCC (configuration not stated), the Potency was “inactive”. In the case of ClC(Cl)c1ccccc1, the Potency is reported as “inactive”. With C=CCN=C=S the Potency was “inactive”. With O=[N+]([O-])c1ccc(Cl)c(Cl)c1 the Potency was “inactive”. For Nc1nc(N)nc(NC2CC2)n1, the Potency was “inactive”. In the case of O=P1(NCCCl)OCCCN1CCCl (configuration not stated), the Potency is reported as “inactive”. In the case of OCc1ccco1, the “activation” value is reported as 0.935%. With O=[N+]([O-])c1cc([As](=O)(O)O)ccc1O the Potency was “inactive”. For CNC(=O)O/N=C(\SC)C(=O)N(C)C, the “activation” value was 2.09%. For CC(C)(C)C(=O)CCl, the Potency was “inactive”. For O=C(O)Cc1ccccc1, the Potency was “inactive”. With COc1nc(NC(C)C)nc(NC(C)C)n1 the Potency was “inactive”. With Cc1cc(O)ccc1Cl the Potency was “inactive”. With OC[C@@H](O)[C@H]1O[C@@H]2O[C@H](C(Cl)(Cl)Cl)O[C@@H]2[C@H]1O the Potency was “inactive”. In the case of Cc1ccc(N)cc1, the Potency is reported as “inactive”. In the case of C=C(C)C(=O)OCC(CC)CCCC (configuration not stated), the Potency is reported as “inactive”. For COC(=O)Nc1cccc(OC(=O)Nc2cccc(C)c2)c1, the Potency was 13.7 µM (active). In the case of Nc1cccc(Cl)c1, the Potency is reported as “inactive”. With CC(C)c1cccc(C(C)C)c1O the Potency was “inactive”. For Nc1ncc([N+](=O)[O-])s1, the Potency was “inactive”.
